# Data from PubChem BioAssay (NCI).
# Several values for one entry are separate records, joined by “and”; a condition that tells them apart may be missing. Equal entries are not always repeated. Compounds without any hit were thinned out: in the full panel of roughly 83,000, 20% have a hit.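 Assay: single dose, 48 h. Readout: percent growth (0 = no net growth; negative = cell death). Active: <10.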 Activity calls are given as the source filed them.
# Test system: UO-31 renal
# Assay: NCI-60 one-dose screen, 48 h (100 = growth as untreated, 0 = no growth, -100 = all killed)
# Settings: 10 µM unless noted
# Protocol: Growth inhibition of the UO-31 human tumor cell line is measured as a screen for anti-cancer activity. Cells are grown in 96 well plates and exposed to the test compound for 48 hours. Compounds are tested at a single concentration, which is 10^-5 M for most compounds. The reported endpoint is percent growth (GI% or GIPRCNT), where numbers from 0 - 100% represent growth inhibition, and numbers from -100% - 0 represent cell death. For example, a value of 40 represents 60% growth inhibition. A value of 0 means no net growth occurred over the course of the experiment. A value of -40 indicates 40% of cells at the beginning of the experiment died by the end of the experiment. A value of -100 means all cells are dead at the end of the experiment.
# NCI-60 Human Tumor Cell Lines Screen was performed using the standard one-dose NCI protocol, which is described in more detail at https://dtp.cancer.gov/discovery_development/nci-60/default.htm.
# Compounds with GIPRCNT values below 10 were considered active. Activity score was based on GIPRCNT using the following formula: […]
# Score is 0 for GIPRCNT values of 100 or above, 50 for GIPRCNT values of 0, and 100 for GIPRCNT values of -100.
row,SMILES,growth
1,CCn1c2ccc(N(C)C)cc2c2cc(N(C)C)ccc21,94.5% (inactive)
2,O=C(O)C1CSCN1 (stereo not given),81.3% (inactive) and 88.6% (inactive)
3,CC(C)(C)OC(=O)NCCc1ccc(N)cc1,72% (inactive)
4,Cc1c(O)nc(N)[nH]c1=O,82.9% (inactive)
5,CC1CCC(=O)N1c1ccc(N)cc1 (stereo not given),93.7% (inactive)
6,N#Cc1c(N)nc2c(c(-c3ccc(Cl)cc3)nn2-c2ccccc2)c1C#N,96.6% [100 µM] (inactive)
7,Nc1c(Cl)cc2c(c1Br)C(=O)c1ccccc1C2=O,63.2% (inactive)
8,Nc1ccccc1SC(CC(=O)c1ccccc1)c1cccc([N+](=O)[O-])c1 (stereo not given),71.6% (inactive) and 61.5% (inactive)
9,O=C(c1ccccc1)C1(Br)CCCCC1,82.2% (inactive)
10,C=CCN1C(=O)c2ccccc2C1=O,78.3% (inactive)
11,Cc1c(Cl)c(C)c(Cc2c(C)c(Cl)c(C)c(Cl)c2O)c(O)c1Cl,7.71% (active)
12,O=C(Nc1ccccc1)OCC(CN1CCCCC1)OC(=O)Nc1ccccc1 (stereo not given),53.5% (inactive) and 66.7% (inactive)
13,NCCCCCC(=O)O,89.3% (inactive) [middle of 4 runs]
14,CCCCCCCCCCCCCCCCC(=O)O,85.7% (inactive)
15,Cc1ccc(NC(=S)N/C=C(\c2ccccc2)S(=O)Cc2ccccc2)c(C)c1 (stereo not given),80.2% (inactive)
16,CCOP(=O)(OCC)/C(C#N)=C/c1c(C)[nH]c2ccccc12,72.8% (inactive)
17,COC(=O)c1ccccc1Cl,93.8% (inactive)
18,CC(=O)C[n+]1ccccc1Sc1ccc(Cl)cc1,60.5% (inactive)
19,CC1CC(O)CC(C)(C)C1.CC1CC(O)CC(C)(C)C1.CC1CC(O)CC(C)(C)C1.CC1CC(O)CC(C)(C)C1.[Ti] (stereo not given),79% (inactive)
20,O=c1[nH]c(=S)[nH]n1C(=S)n1[nH]c(=S)[nH]c1=O,80.5% (inactive)

row,SMILES,growth
1,CC(C)(C)C1CCC(=NO)CC1 (stereo not given),71.7% (inactive)
2,Nc1ccccc1SC1CC(=O)N(c2ccc(I)cc2)C1=O (stereo not given),86.8% (inactive)
3,O=C(c1ccc(Cl)cc1)C1C(c2ccccc2)C1[N+](=O)[O-] (stereo not given),74.8% (inactive)
4,COCCCNC1=C(C#N)C(=O)NC(c2cccs2)S1 (stereo not given),76.3% (inactive)
5,OCCCc1ccccc1,72.6% (inactive)
6,CCCC(=O)Oc1ccc(CC)cc1,93.7% (inactive)
7,Cc1cc(O)c(C(C)C)cc1N=O,106% (inactive) and 92.5% (inactive)
8,CC(=O)Nc1ccc(OC(C)=O)cc1,21.8% (inactive) and 98.6% (inactive)
9,CCN(C)c1ccccc1,72.6% (inactive)
10,OCCSc1ccc(Cl)cc1,95.9% (inactive) and 85.7% (inactive)
11,COc1cc(NCCCCCCCNC(C)C)c2nccc(C)c2c1,38.4% (inactive) and 47.1% (inactive)
12,CC1OS(=O)OC1C (stereo not given),96.1% (inactive)
13,COc1cc2c(cc1O)C(=O)CCCC2,90.4% (inactive)
14,CSc1nc(N)c(N)c(N)n1,93% (inactive)
15,Cc1cc(Cl)nc(Nc2ccccc2)n1,102% (inactive)
16,NC1=NC(c2ccccc2)N=C(Nc2ccccc2)N1 (stereo not given),105% (inactive) and 89.7% (inactive)
17,CC1(C)OC(=O)C(=Cc2ccc(C#N)cc2)C(=O)O1,94.3% (inactive) and 87.1% (inactive)
18,OCc1ccccc1F,84.7% (inactive)
19,COc1ccc(C(=O)C(O)c2ccc(OC)cc2)cc1 (stereo not given),89.1% (inactive) and 90.7% (inactive)
20,COC(=O)c1nc(=S)[nH]c(C(=O)OC)c1C(=O)c1ccc(OC)cc1,86.8% (inactive)
